# From PubChem
# IL1B secr inh: qHTS for Inhibitors of Inflammasome Signaling: IL-1-beta AlphaLISA Primary Screen. activity change, % at 57.5 µM. hit rate 4.7% among 360,000. AID 743279, 2014. THP-1 LPS/ATP IL-1B secretion, AlphaLISA, 16 h; stronger effect = lower value; in the data active means activity change below about -50%; inconclusive means mostly about -30% to -49%
#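 THP-1 cells pretreated 1 hr with compounds (up to 57.5 uM final), then stimulated with LPS (250 ng/mL final) plus ATP (1.25 mM final); secreted IL-1B measured by AlphaLISA after 16 hr, decreased signal indicating inhibition.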
# TDP1 cell CPT: qHTS for Inhibitors of human tyrosyl-DNA phosphodiesterase 1 (TDP1): qHTS in cells in presence of CPT; chicken DT40 Tdp1-/-;hTDP1 cells + 20 nM CPT, ATP luminescence, 48 h; Potency, µM (highest dose often 46.2 µM), without a hit: top-dose activity change, negative = growth inhibition, actives largely listed as inhibitors; hit rate 12% among 420,000; AID 686979, 2013; further: potency means the concentration at half of the fitted maximal effect; nearly all actives have a fitted effect of over 55% in size
#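 Chicken DT40 Tdp1-/- cells stably complemented with human TDP1 were seeded at 400 cells/well in medium containing 20 nM camptothecin, exposed to pin-transferred compounds, and grown at 37 °C for at least 48 hr. Viability was read as ATP luminescence.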
# HT1080-NT tox: qHTS for induction of synthetic lethality in tumor cells producing 2HG: qHTS for the HT-1080-NT fibrosarcoma cell line; HT-1080-NT fibrosarcoma viability, CellTiter-Glo ATP luminescence, 48 h; Potency, µM (doses to about 46.1 µM), without a hit: top-dose activity, negative = less viability, most hits filed as cytotoxic; hit rate 1.6% among 360,000; AID 686970, 2013;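 further: NT is the 2HG producing partner of a matched IDH1 knockdown line; potency means the concentration at half of the fitted maximal effect; 0% = DMSO-treated cells and -100% = media-only wells without cells; nearly all actives have a fitted effect of over 55% in size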
#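 750 cells/well, RPMI + 5% FBS; 2 h settle, compound pin-transfer, 48 h at 37 degrees C. CellTiter-Glo 10 min RT, luminescence. Normalized to DMSO and media-only wells.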
# HT1080 IDH1KD tx: qHTS for induction of synthetic lethality in tumor cells producing 2HG: qHTS for the HT-1080-IDH1KD cell line. HT-1080 IDH1 knockdown viability, ATP luminescence, 48 h. hit rate 2% among 360,000. AID 686971, 2013. Potency, µM (titrated, usually from 46.1 µM), for inactives: top-dose activity, negative = toxicity, hits mostly cytotoxic;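 further: potency means the concentration at half of the fitted maximal effect; 0% = DMSO wells and -100% = cell-free medium wells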
#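 After a 2 h attachment period, IDH1KD HT-1080 cells took pin-transferred compound for 48 h at 37 °C; ATP-based luminescence after 10 min room-temperature reagent incubation reported viability.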
# DT40 TDP1 no CPT: qHTS for Inhibitors of human tyrosyl-DNA phosphodiesterase 1 (TDP1): qHTS in cells in absence of CPT | hit rate 15% among 420,000 | DT40 Tdp1-/- hTDP1 cells, no CPT, ATP luminescence, 48 h | Potency, µM (series often up to 46.2 µM), for inactives: at the top dose activity change, negative = growth inhibition, most hits filed as inhibitors; further: potency means the concentration at half of the fitted maximal effect; nearly all actives have a fitted effect of over 55% in size
#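 Camptothecin absent (DMSO only). Human TDP1-complemented DT40 knockout cells, 400 cells/well, 37 °C for minimum 48 hr; ATP measured via CellTiter-Glo, 30 min dark incubation, luminescence.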
# 12-LOX inh: Primary qHTS assay for inhibitors of human arachidonate 12S-lipoxygenase (ALOX12): Round 2. AID 1671190, 2021. purified 12hLO, xylenol orange hydroperoxide absorbance. hit rate 1.1% among 580,000. Potency, µM (doses to about 108 µM), for the others: at the highest dose activity change, negative = inhibition, usual class: inhibitors; further: potency means the concentration at half of the fitted maximal effect
# Target sequence (P18054 whole entry, looked up): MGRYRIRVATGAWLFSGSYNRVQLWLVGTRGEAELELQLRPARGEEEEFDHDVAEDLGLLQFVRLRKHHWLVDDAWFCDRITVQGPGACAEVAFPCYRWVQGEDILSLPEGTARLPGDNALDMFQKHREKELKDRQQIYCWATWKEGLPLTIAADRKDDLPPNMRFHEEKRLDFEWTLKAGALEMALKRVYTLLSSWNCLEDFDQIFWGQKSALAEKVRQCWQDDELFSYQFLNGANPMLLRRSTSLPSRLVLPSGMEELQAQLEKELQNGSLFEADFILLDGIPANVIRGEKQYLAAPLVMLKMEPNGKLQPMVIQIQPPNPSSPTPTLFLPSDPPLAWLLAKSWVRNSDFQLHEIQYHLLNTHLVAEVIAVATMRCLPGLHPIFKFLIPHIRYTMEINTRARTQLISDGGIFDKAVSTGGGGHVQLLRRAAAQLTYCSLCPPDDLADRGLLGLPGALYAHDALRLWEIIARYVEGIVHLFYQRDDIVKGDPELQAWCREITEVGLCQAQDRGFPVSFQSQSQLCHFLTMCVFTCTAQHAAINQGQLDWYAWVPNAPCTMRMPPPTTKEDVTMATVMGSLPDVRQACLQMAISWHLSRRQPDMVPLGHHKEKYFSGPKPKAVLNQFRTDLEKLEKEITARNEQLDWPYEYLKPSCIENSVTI
#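 Hydroperoxide product was detected by ferrous iron/xylenol orange as the 573 to 405 nm absorbance ratio. Arachidonic acid at 40 uM (final) was turned over for 30 min at room temperature by 150 nM human 12hLO, pH 7.0 Hepes buffer, after 15 min compound preincubation.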
# * marks the source's active call; other numbers are inactive results; ? = inconclusive; . = not tested or not shown; [ ] = another dose, or the depositor's remark. The entries come from a sample that favours hits as a whole. Unless noted, the call rests on the fitted dose curve; in most records, active means well fitted curve in the direction sought with a large enough effect; inconclusive means small, poorly fitted or top-dose-only effect, or another doubt; inactive means no such curve, though single readings can be large; an effect the other way counts as inactive or inconclusive. Unless noted, on the % scale 0 is the no-effect control and ±100 the full control effect.
SMILES,IL1B secr inh,TDP1 cell CPT,HT1080-NT tox,HT1080 IDH1KD tx,DT40 TDP1 no CPT,12-LOX inh
C=CCc1ccccc1OCCn1nnc2ccccc21,50,?,-7%,2%,23µM*,-2%
Cc1ccc(C(=O)CSc2nc3ccccc3c(=O)[nH]2)cc1,0,5.8µM*,2%,2%,8.2µM*,?
O=C(CC1CCN(C(=O)Cc2cccc(F)c2)C1)NC1CC1 (stereo not given),.,.,.,.,.,22%
COc1ccc(C2=NS(=O)(=O)N(C)C(C(=O)NC3CCCCC3)=C2)cc1,-11,-28%,-1%,-4%,6.5µM*,17%
Cc1ccc(C)c(N2CCN(C(=O)c3ccc(CS(=O)Cc4cccc(Cl)c4)o3)CC2)c1 (stereo not given),-75*,?,-23%,-17%,-14%,7%
COc1ccc(NC(=O)CCC2CCCN(S(=O)(=O)c3ccc(C)cc3)C2)c(OC)c1 (stereo not given),.,.,.,.,.,-7%
CCCCC(=O)N(C)c1c(C)nc2ccc(C(=O)NCc3ccccc3OC)cn12,8,-5%,5%,7%,-5%,-19%
Cc1ccc(OCC(=O)NNC(=O)CCc2ccccc2)c(Br)c1,-16,-3%,-26%,-4%,?,-6%
Cc1onc(-c2ccccc2)c1C(=O)OCC(=O)c1ccc(F)cc1,7,?,3%,0%,23µM*,-17%
O=C(c1ccc(CS(=O)Cc2ccc(Cl)cc2)o1)N1CCN(c2cccc(Cl)c2)CC1 (stereo not given),-83*,?,?,?,-28%,-13%
CN1C(=O)c2ccc(NC(=O)Cn3nc4c(cc3=O)CCCC4)cc2C1=O,.,.,.,.,.,35%
Oc1csc(Cc2nc(-c3ccc4ccccc4c3)cs2)n1,35,?,-13%,-22%,15µM*,27%
CN1CCCC2(CCN(C(=O)CCCS(N)(=O)=O)C2)C1=O (stereo not given),.,.,.,.,.,35%
CC(C)C1CC(CCNCc2ccc(N(C)C)cc2)(c2ccccc2)CCO1 (stereo not given),-100*,7.3µM*,-7%,?,7.3µM*,-15%
C[C@H]1[C@@H](NC(=O)Nc2cccc(C(F)(F)F)c2)CC[C@@]23CCCN2C(=O)CCC[C@@H]13,.,.,.,.,.,6%
O=[N+]([O-])c1cccc(-c2ccc(SCc3cccnc3)nn2)c1,-80*,?,-22%,?,?,?
CCn1cc(CN2CCC3(CCC(=O)N(C(C)C(=O)O)C3)CC2)cn1 (stereo not given),.,.,.,.,.,-5%
COC(=O)C1=C(C(=O)OC)SC2(S1)C(C(=O)OC)=C(C(=O)OC)SC1=C2c2cccc(C)c2NC1(C)C,-7,9.2µM*,4µM*,7.1µM*,23µM*,0%
CCCCN(CCCNC(=O)c1cc(Nc2ccc(OC)c(OC)c2)nc2ccccc12)Cc1ccccc1,.,16µM*,.,.,21µM*,?
O=C(C1=C[C@H](c2ccc(C(F)(F)F)cc2)C[C@H](OCc2ccc(CO)cc2)O1)N1CCCCCCC1,-22,?,?,?,?,.
CN(C)CCCN(C(=O)c1cc(Cl)sc1Cl)c1nc2cc3c(cc2s1)OCO3,?,-41%,?,?,-25%,?
COc1c(C)cc(Br)cc1C(=O)Nc1cccc(NC(=O)c2ccco2)c1,-27,?,-1%,9%,?,21%
Cc1ccccc1C1(CC(=O)N2CC3(C)CC2CC(C)(C)C3)CC(=O)N(Cc2cccnc2)C1=O (stereo not given),.,-14%[9.04 µM],.,.,21µM*,-5%
N#C/C(=C\c1ccc(-c2ccccc2Cl)o1)c1ccc(Cl)cc1,.,.,.,.,.,4%
COc1cc(OC)c(N(C)C(=O)c2cc3c(s2)-c2ccccc2OC3)cc1Cl,.,13µM*,.,.,23µM*,-18%
SMILES,IL1B secr inh,TDP1 cell CPT,HT1080-NT tox,HT1080 IDH1KD tx,DT40 TDP1 no CPT,12-LOX inh
O=S(=O)(c1ccccc1)c1nc(-c2ccco2)oc1N1CCN(c2ccccc2)CC1,.,.,.,.,.,11%
Cn1c(=O)[nH]c(=O)c2c1nc(Br)n2CCCSc1ncccn1,.,.,.,.,.,-16%
CC(C)c1ccc(/C=C2\SC(N3CCOCC3)=NC2=O)cc1,-65*,?,1%,-29%,?,114%
Cc1ccc(CNC(=O)C2CC(c3ccc(C(F)(F)F)cc3)=NO2)o1 (stereo not given),-3,12µM*,10%,3%,7.3µM*,-8%
CNCc1nc(-c2ccc[nH]2)c2cc(Cl)ccc2n1,.,11µM*,.,.,14µM*,.
CCNC(=O)C1(C)CCN(Cc2cccc(Oc3ccccc3)c2)C1 (stereo not given),1,?,-23%,?,16µM*,-24%
COc1ccccc1-c1ccnc(N[C@H]2CO[C@H]3[C@@H]2OC[C@@H]3NC(=O)N2CCOCC2)n1,.,.,.,.,.,49%
COc1ccc(S(=O)(=O)N2CCCCCC2)cc1C(=O)Nc1ccc(C)cn1,-11,-5%,11%,5%,?,-12%
CCN(CC)C(=O)[C@@H]1C[C@H](N)CN1C(=O)c1cc2ccccc2n(C)c1=O,.,.,.,.,.,7%
Nc1n[nH]c(C2CC2)c1N=Nc1ccc(Cl)cc1,-14,-3%,22%,7%,-11%,-17%
O=C(C[n+]1cccc2ccccc21)c1ccc([N+](=O)[O-])cc1,55,21µM*,-2%,?,?,?
COc1cc(C(=O)Nc2c(C(=O)O)[nH]c3ccc(Br)cc23)cc(OC)c1OC,20,-4%,-13%,1%,-14%,40µM*
CCCN1CCN(C(=O)C2CCN(c3nnc(C)c4c(C)n(-c5ccc(C)cc5)nc34)CC2)CC1,?,?,?,?,?,6%
COc1ccc(S(=O)(=O)N2CCCCCC2)cc1NC(=O)c1c2c(nc3ccccc13)CCN(Cc1ccccc1)C2,-1,16µM*,4%,-3%,?,-15%
O=C(/C=C/c1cccc([N+](=O)[O-])c1)NCCSCc1ccc(Cl)cc1Cl,-75*,29µM*,-52%,?,23µM*,-16%
O=S(=O)(c1ccccc1)n1nc(-c2ccccc2)nc1NCc1ccc(Cl)cc1,.,.,.,.,.,-16%
Cc1ccc(S(=O)(=O)N2[C@@H](c3ccc(C(C)(C)C)cc3)C(C(=O)O)=CC[C@H]2c2ccc(Cl)cc2)cc1,-11,23µM*,?,?,?,-92%
CCn1nc(NC(=O)c2ccco2)c2cc3cc(C)ccc3nc21,-50*,?,-1%,0%,?,?
O=C(CCCc1c[nH]c2ccccc12)NC1CCc2n[nH]c(=O)n2CC1 (stereo not given),.,.,.,.,.,7%
